The values that follow come from PubChem BioAssay (Tox21).

Values without a mark were called inactive. Inconclusive results are not listed. Activity calls are given as the source filed them. Unless noted, calls come from the whole dose curve.

Assay [1] in a line: Nuclear factor erythroid 2-related factor 2/antioxidant responsive element (Nrf2/ARE) small molecule agonists: qHTS cell viability counter screen in human keratinocytes (AID 1919968; active = well fitted curve in the direction sought with a large enough effect in the repeat runs; an effect the other way counts as inactive or inconclusive; note: nearly all actives have a fitted effect of over 55% in size; note: potency is the fitted concentration of half-maximal effect). The method, boiled down: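 After a 5 h attachment period, ARE-reporter keratinocytes were dosed with compounds in DMSO and then cultured 23 h at 37 C. Cell viability came from CellTiter-Fluor signal read after a further 1 h.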
Background: qHTS replaces the single test concentration by a dilution series.

Assay [2] concerns the target Gonadotropin-releasing hormone receptor (Homo sapiens) (UniProt P30968). As to the kind of experiment: Human gonadotropin-releasing hormone receptor (GnRHR) small molecule agonists, calcium flux assay in GnRHR-HEK293 cells (AID 1920063). Note: nearly all actives have a fitted effect of over 35% in size. The method, boiled down: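 We seeded human GnRHR-expressing HEK293 cells for 18 hours, loaded them with calcium dye for an hour at 37 C, added test compounds, and recorded fluorescence intensity kinetically for three minutes.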

The target in assay [3] is KiSS-1 receptor (Homo sapiens) (UniProt Q969F8). As to the kind of experiment: Human kisspeptin (KISS1R) small molecule agonists, calcium flux assay in KISS1R-HEK293 cells (AID 1920064; active = well fitted curve in the direction sought with a large enough effect in the repeat runs; an effect the other way counts as inactive or inconclusive). The method, boiled down: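 Kinetic calcium assay, 1 s sampling over 3 min at Ex/Em 480/540, in HEK293 cells engineered with human KISS1R; compounds delivered in DMSO after 1 h dye loading.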
(A change in cytosolic calcium serves as a functional read-out for many receptors and channels.)

Assay [4] can be described thus: G protein-coupled receptor (GPCR) small molecule agonists, calcium flux assay: HEK293 wild type cell line counter screen (AID 1920065). Summed up:
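Calcium-sensitive dye, loaded 1 h at 37 C into cells cultured 18 h, reports compound-evoked calcium release as fluorescence (Ex/Em 480/540), measured over 3 min. Agonist mode; 15-point titrations, triplicate.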

Assay [5] in a line: p53 small molecule agonists, cell-based qHTS assay with human liver microsomes (AID 1963577). Summed up: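 Cells carrying a p53-responsive bla reporter were rested 5 h (37 C, 5% CO2) before compound transfer. Human liver microsomes plus NADPH, 0.5 mg/mL final apiece, supplied metabolism during the 16 h 37 C exposure.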
Assay [6] can be described thus: p53 small molecule agonists, cell-based qHTS assay with human liver microsomes: qHTS cell viability counter screen (AID 1963579). Note: nearly all actives have a fitted effect of over 45% in size. The method, boiled down: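 Seed p53RE-bla cells at 4,000 per well; incubate 5 h at 37 C; add compound, human liver microsomes and NADPH; incubate 16 h at 37 C; add CellTiter-Glo; after 30 min at room temperature, read luminescence.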
Assay [7] can be described thus: p53 small molecule agonists, cell-based qHTS assay with rat liver microsomes: qHTS cell viability counter screen (AID 1963580). Note: nearly all actives have a fitted effect of over 45% in size. The method, boiled down:
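p53RE-bla HCT-116 cells were exposed 16 h at 37 C to compounds with rat liver microsomes (0.5 mg/mL) and NADPH (0.5 mg/mL). Viability was measured in the same wells as ATP content by CellTiter-Glo luminescence.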

Assay [8] can be described thus: p53 small molecule agonists, cell-based qHTS assay: qHTS cell viability counter screen (AID 1963581). Note: nearly all actives have a fitted effect of over 45% in size. Summed up:
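Following 5 h attachment, HCT-116 p53RE-bla cells took up compound for 16 h at 37 C; the reporter was read with B/G FRET substrate (2 h RT), and viability then via CellTiter-Glo ATP luminescence.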

Assay [9] is described as follows: p53 small molecule agonists, cell-based qHTS assay (AID 1963582; active = well fitted activation curve with a large enough effect in the signal ratio in the repeat runs, not every such curve was filed as active; the % refers to the signal ratio). Summed up:
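In this cell-based concentration-response screen, a p53 response element drives beta-lactamase; cells received DMSO-borne compounds after 5 h culture and were incubated a further 16 h before FRET substrate development.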

Assay [10] deals with 5-hydroxytryptamine receptor 2A (Homo sapiens) (UniProt P28223). As to the kind of experiment: 5-hydroxytryptamine receptor 2A (HTR2A) small molecule agonists, cell-based qHTS assay (AID 1963587). Note: nearly all actives have a fitted effect of over 30% in size. Summed up: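 CHO cells stably expressing human HTR2A, plated 18 h, loaded with calcium dye 1 h at 37 C. Agonist mode: compounds added and intracellular calcium fluorescence recorded kinetically for 2 min at 1 sec intervals.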

Assay [11] has as its target Muscarinic acetylcholine receptor M1 (Homo sapiens) (UniProt P11229). Briefly: Cholinergic receptor muscarinic 1 (CHRM1) small molecule antagonists, cell-based qHTS assay (AID 1963588). Note: nearly all actives have a fitted effect of over 40% in size. Summed up:
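CHRM1-CHO calcium-flux assay, antagonist mode. Cells were seeded 18 h, dye-loaded 1 h at 37 C and given compound for 5 min at RT, then acetylcholine was added at 50nM. FDSS fluorescence was read 3 min; 15 concentrations, three runs.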

The target is the same in assay [12]. As to the kind of experiment: Cholinergic receptor muscarinic 1 (CHRM1) small molecule agonists, cell-based qHTS assay (AID 1963589). Note: nearly all actives have a fitted effect of over 35% in size. Summed up:
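Measures agonist-induced intracellular calcium rise. Stable human CHRM1 CHO line, 1 h dye load at 37 C, compounds from DMSO, kinetic fluorescence read.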

A short description of assay [13]: cAMP Responsive Elements (CRE) small molecule agonists, cell-based qHTS assay (AID 1963590). Summed up: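 A CRE-responsive beta-lactamase reporter in HEK 293T cells was used. Treatment ran 3 h at 37 C; detection used LiveBLAzer B/G FRET substrate for 2 h at room temperature.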
Assay [14] is described as follows: cAMP Responsive Elements (CRE) small molecule antagonists, cell-based qHTS assay (AID 1963591; active = well fitted inhibition curve with a large enough effect in the signal ratio in the repeat runs, not every such curve was filed as active; the % refers to the signal ratio). The method, boiled down:
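HEK293T cells carrying a CRE-driven beta-lactamase reporter receive compound and NKH477 (0.25 uM final) for 3 h. Fluorescence from LiveBLAzer B/G FRET substrate is read after 2 h at room temperature.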

Assay [15] deals with Beta-2 adrenergic receptor (Homo sapiens) (UniProt P07550). As to the kind of experiment: Adrenergic beta2 receptor (ADRB2) small molecule antagonists, cell-based qHTS assay (AID 1963592). Note: nearly all actives have a fitted effect of over 50% in size. Note: potency is the fitted concentration of half-maximal effect. The method, boiled down: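 Cells (CHO, stable ADRB2 overexpression) incubated 18-20hr at 37C; compounds added from DMSO; agonist mix (1nM isoproterenol, 100uM IBMX, 25uM Ro-20-1724) added; 0.5hr RT; d2-cAMP and anti-cAMP-cryptate added; 1hr RT; 665/615 nm read.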

For assay [16] the target is unchanged. As to the kind of experiment: Adrenergic beta2 receptor (ADRB2) small molecule agonists, cell-based qHTS assay (AID 1963593).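 For activation: CHO cells stably overexpressing human ADRB2.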 Note: potency is the fitted concentration of half-maximal effect. The method, boiled down: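 CHO cells stably over-expressing ADRB2 were plated overnight at 37C, then dosed with compounds plus a stimulation mix containing 100uM IBMX and 25uM Ro-20-1724 for 0.5hr at room temperature. cAMP was measured by HTRF competition, 1hr.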

In assay [17] the target is D(2) dopamine receptor (Homo sapiens) (UniProt P14416). Briefly: Dopamine D2 receptor (DRD2) small molecule agonists, cell-based qHTS assay (AID 1963594). Note: nearly all actives have a fitted effect of over 35% in size. Summed up: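 HEK293 cells stably expressing human DRD2, pre-treated with PDE inhibitor Ro20-1724 (0.1 mM final) and compound 10 min at room temperature, then stimulated with NKH477 (200nM […]) for 30 min. cAMP read by HTRF (665/620 nm).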

For assay [18] the target is unchanged. Briefly: Dopamine D2 receptor (DRD2) small molecule antagonists, cell-based qHTS assay (AID 1963595; active = well fitted inhibition curve with a large enough effect in the signal ratio in the repeat runs, with a control signal flat; the % refers to the signal ratio; note: potency is the fitted concentration of half-maximal effect). The method, boiled down:
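Stable D2 receptor HEK293 line, 24 h after seeding. Compound preincubated 10 min, then quinpirole (12 nM) with forskolin analogue NKH477 (200 nM), 30 min, room temperature. Detection by time-resolved FRET of cAMP.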

For assay [19], the target named is 5-hydroxytryptamine receptor 2A (Homo sapiens) (UniProt P28223). Briefly: 5-hydroxytryptamine receptor 2A (HTR2A) small molecule antagonists, cell-based qHTS assay (AID 1963586). Note: nearly all actives have a fitted effect of over 45% in size. Note: potency is the fitted concentration of half-maximal effect. The method, boiled down:
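Antagonist-mode intracellular calcium assay: DOI (4 nM) added after 5 min compound pre-incubation at room temperature to dye-loaded HTR2A-CHO cells. Fluorescence followed for 3 min, sampled every second.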

A short description of assay [20]: p53 small molecule agonists, cell-based qHTS assay with rat liver microsomes (AID 1963578). The method, boiled down: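 Fluorescence from a beta-lactamase reporter under a p53 response element was measured after cells had been incubated 16 h at 37 C with test compound and rat liver microsomes plus NADPH (0.5 mg/mL final each).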

Beta-2 adrenergic receptor (Homo sapiens), sequence (P07550 whole entry, looked up): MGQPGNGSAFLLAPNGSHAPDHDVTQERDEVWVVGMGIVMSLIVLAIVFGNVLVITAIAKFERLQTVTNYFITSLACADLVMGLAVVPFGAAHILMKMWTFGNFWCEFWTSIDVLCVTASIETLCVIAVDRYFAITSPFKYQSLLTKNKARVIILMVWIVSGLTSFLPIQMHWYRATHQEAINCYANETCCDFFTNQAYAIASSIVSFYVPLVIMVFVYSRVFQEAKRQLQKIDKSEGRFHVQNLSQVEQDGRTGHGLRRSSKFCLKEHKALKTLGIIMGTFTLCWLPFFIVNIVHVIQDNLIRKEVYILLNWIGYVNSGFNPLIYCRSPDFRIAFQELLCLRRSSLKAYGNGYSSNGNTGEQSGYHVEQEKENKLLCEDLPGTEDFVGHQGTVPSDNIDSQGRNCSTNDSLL
D(2) dopamine receptor (Homo sapiens), sequence (P14416 whole entry, looked up): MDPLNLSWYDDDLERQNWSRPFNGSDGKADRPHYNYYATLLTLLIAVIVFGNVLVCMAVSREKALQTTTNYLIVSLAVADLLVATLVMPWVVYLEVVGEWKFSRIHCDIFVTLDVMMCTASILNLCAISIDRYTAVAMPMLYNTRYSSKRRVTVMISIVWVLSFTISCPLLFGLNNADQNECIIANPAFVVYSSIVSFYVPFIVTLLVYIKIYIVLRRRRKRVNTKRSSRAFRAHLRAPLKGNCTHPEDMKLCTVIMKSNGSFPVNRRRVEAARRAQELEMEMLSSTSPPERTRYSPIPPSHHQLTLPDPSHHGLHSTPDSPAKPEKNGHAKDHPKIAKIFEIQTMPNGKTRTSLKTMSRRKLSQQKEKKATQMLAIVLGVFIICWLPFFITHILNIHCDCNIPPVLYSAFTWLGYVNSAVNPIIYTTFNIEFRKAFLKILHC
Muscarinic acetylcholine receptor M1 (Homo sapiens), sequence (P11229 whole entry, looked up): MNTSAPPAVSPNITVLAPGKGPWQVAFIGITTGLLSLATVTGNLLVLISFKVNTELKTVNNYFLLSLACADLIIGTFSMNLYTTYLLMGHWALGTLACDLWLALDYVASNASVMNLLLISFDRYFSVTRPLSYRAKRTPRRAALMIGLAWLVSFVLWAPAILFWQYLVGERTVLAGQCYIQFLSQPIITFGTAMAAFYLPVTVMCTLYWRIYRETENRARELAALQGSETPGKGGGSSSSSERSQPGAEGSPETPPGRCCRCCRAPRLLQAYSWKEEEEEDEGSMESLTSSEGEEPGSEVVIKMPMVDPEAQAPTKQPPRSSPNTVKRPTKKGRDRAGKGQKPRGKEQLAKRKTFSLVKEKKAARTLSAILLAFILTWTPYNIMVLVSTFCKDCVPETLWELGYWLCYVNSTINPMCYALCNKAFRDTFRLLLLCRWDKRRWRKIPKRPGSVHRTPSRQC
5-hydroxytryptamine receptor 2A (Homo sapiens), sequence (P28223 whole entry, looked up): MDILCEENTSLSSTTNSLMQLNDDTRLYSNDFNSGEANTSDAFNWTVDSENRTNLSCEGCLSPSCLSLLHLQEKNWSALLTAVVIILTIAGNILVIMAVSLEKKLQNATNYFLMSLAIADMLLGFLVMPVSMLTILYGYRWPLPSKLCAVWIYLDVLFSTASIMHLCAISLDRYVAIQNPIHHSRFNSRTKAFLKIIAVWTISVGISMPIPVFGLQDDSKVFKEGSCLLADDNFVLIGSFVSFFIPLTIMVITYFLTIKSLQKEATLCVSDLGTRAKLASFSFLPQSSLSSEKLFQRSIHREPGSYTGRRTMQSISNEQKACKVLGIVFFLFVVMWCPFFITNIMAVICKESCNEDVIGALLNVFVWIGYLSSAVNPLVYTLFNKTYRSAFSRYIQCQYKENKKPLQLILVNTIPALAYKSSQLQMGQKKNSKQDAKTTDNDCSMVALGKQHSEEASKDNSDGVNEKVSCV
Gonadotropin-releasing hormone receptor (Homo sapiens), sequence (P30968 whole entry, looked up): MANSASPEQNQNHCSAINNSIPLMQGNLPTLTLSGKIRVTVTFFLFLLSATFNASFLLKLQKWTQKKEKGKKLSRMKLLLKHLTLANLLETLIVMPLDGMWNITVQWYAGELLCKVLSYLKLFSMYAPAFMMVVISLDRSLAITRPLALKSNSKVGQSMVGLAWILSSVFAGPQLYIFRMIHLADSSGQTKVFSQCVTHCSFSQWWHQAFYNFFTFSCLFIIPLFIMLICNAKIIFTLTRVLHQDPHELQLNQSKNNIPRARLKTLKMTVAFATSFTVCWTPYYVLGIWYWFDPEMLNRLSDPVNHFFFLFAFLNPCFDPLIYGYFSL
KiSS-1 receptor (Homo sapiens), sequence (Q969F8 whole entry, looked up): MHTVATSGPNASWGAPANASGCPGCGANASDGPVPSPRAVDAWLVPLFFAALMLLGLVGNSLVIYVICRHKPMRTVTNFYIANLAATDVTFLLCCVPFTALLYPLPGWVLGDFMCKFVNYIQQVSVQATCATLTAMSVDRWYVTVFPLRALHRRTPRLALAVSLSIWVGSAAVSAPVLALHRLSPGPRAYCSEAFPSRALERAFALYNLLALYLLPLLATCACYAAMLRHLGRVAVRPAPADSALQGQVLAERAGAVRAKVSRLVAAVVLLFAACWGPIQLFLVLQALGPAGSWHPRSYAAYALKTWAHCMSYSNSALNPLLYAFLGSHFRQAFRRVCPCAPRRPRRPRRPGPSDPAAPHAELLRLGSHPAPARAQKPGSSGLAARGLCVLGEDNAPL

For the molecule `CN(C)c1ccc(C=O)cc1`, the Potency entry in assay [1], in [2], in assay [3], in [4], in assay [5] and in assay [6] was “inactive” each time. The Potency entry in [7], in assay [8], in assay [9], in [10], in assay [11] and in [12] was “inactive” throughout. Further, the Potency result in [13], in [14], in assay [15], in assay [16], in [17] and in assay [18] was “inactive” in each case.

Turning to `CN1C(=O)c2ccccc2C1=O`, the Potency result in assay [1], in assay [2], in assay [3], in assay [4], in assay [5] and in [6] was “inactive” throughout. For the same molecule, the Potency result in assay [8], in [9], in assay [19], in [10], in assay [12] and in [14] was “inactive” each time. For the same molecule, in assay [18], the Potency entry was “inactive”. Also, the Potency in assay [15] was 54.5 µM (active).

With `CC(C)c1cccc(C(C)C)c1NC(=O)NS(=O)(=O)c1cc(C(C)(C)O)co1`, the Potency result in assay [1], in assay [2], in assay [3], in [4], in [5] and in [7] was “inactive” in each case. Also, the Potency result in assay [8], in assay [19], in [10], in [11], in assay [12] and in assay [13] was “inactive” each time. Besides, the Potency result in [15], in assay [16] and in assay [17] was “inactive” throughout.

On to `O=C(NO)c1ccccc1`, for which the Potency result in assay [1], in assay [2], in [3], in assay [4], in assay [20] and in [7] was “inactive” each time. The Potency result in assay [8], in assay [12] and in [18] was “inactive” each time. Besides, the Potency in assay [16] is 20.7 µM (active).

For the molecule `CCN(Cc1ccccc1)c1ccccc1`, the Potency result in assay [1], in [2], in assay [3], in [4], in assay [20] and in [7] was “inactive” each time. For the same molecule, the Potency entry in assay [9], in assay [19], in assay [10], in assay [11], in assay [12] and in assay [14] was “inactive” throughout. The Potency entry in [15], in assay [17] and in [18] was “inactive” each time.

On to `C=CCOCC(O)CCl` (stereo not given), for which the Potency entry in assay [1], in [2], in [3], in assay [4], in [20] and in assay [6] was “inactive” each time. Moreover, the Potency result in [7], in assay [8], in assay [9], in assay [19], in assay [10] and in assay [11] was “inactive” throughout. For the same molecule, the Potency result in assay [12], in assay [14], in assay [15] and in assay [17] was “inactive” in each case.

On to `CS(C)=O`, for which the Potency result in assay [1], in [2], in assay [3], in [4], in assay [20] and in assay [6] was “inactive” throughout. Further, the Potency entry in [7], in assay [8], in [9], in assay [13], in [14] and in assay [15] was “inactive” throughout. Moreover, the Potency entry in assay [16], in [17] and in assay [18] was “inactive” in each case.

With `COc1ccc(C2CNC(=O)C2)cc1OC1CCCC1` (stereo not given), the Potency result in assay [1], in assay [2], in [3], in assay [4], in assay [5] and in assay [7] was “inactive” throughout. Besides, the Potency result in [8], in [9], in [19], in [10], in [11] and in assay [12] was “inactive” throughout. Moreover, the Potency result in [13], in assay [14], in assay [15], in assay [16], in assay [17] and in [18] was “inactive” each time.

`O=C1NC2CCCCN2C12CCN(CCCN1c3ccccc3CCc3ccc(Cl)cc31)CC2` (stereo not given): the Potency in assay [1] is 29.8 µM (active); in assay [19] it was 0.0365 µM (active); in [18], 0.335 µM (active). In addition, the Potency result in assay [2], in assay [3], in [4], in assay [20], in [6] and in assay [7] was “inactive” each time. For the same molecule, the Potency result in assay [8], in assay [10], in assay [12], in assay [16] and in [17] was “inactive” throughout.
